# Screening data as filed in PubChem.
# This is a sample that favours compounds with a hit; in the whole collection about 21% have one here.
# DRD3 antagonist: blocks the human D3 dopamine receptor | D3R cells, DiscoveRx beta-arrestin luminescence, antagonist mode; stronger effect = lower value | P35462 | AID 652054 | 2.5% of 360,000 active | max response, negative = inhibition, %; in the data active = max response below about -50%; inconclusive = no clear call, values can overlap the other calls
# Target sequence (P35462 whole entry, looked up): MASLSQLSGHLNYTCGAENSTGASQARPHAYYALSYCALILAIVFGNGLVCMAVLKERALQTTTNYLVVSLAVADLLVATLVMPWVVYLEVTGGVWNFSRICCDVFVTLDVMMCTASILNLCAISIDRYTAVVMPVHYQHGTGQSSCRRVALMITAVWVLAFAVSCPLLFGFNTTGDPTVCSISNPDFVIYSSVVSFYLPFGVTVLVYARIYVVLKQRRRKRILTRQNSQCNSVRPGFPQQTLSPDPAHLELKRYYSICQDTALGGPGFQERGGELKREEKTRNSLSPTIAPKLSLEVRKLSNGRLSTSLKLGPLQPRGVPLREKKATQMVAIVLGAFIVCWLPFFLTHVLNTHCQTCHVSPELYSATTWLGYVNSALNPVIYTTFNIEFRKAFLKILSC
#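 Cells expressing the human receptor were seeded at 1500 cells/well, incubated overnight at 37 degrees C in 5% CO2, then exposed to library compounds with dopamine controls for 90 minutes at 37 degrees C before luminescent detection.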
# D3 ag: activates the human D3 dopamine receptor; D3R DiscoveRx beta-arrestin cells, luminescence, 90 min; max activation, %; 0.58% of 410,000 active; P35462; in the data active = max activation above about 30%
#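 Agonist mode: compounds and dopamine controls were applied to plated cells for 90 min at 37 degrees C after an overnight attachment at 1500 cells/well. Luminescent read-out followed 30 - 60 minutes at room temperature with DiscoveRx detection reagent.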
# TDP1 cell noCPT: qHTS for Inhibitors of human tyrosyl-DNA phosphodiesterase 1 (TDP1): qHTS in cells in absence of CPT; 15% of 420,000 active; DT40 Tdp1-/- hTDP1 cells, no CPT, ATP luminescence, 48 h; Potency, µM (top dose mostly 46.2 µM), hits mostly inhibitors; note: nearly all actives have a fitted effect of over 55% in size
#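 Luminescent ATP content (CellTiter-Glo) served as the growth readout. Knockout chicken DT40 cells expressing human TDP1 were exposed to compounds without camptothecin for a minimum 48 hr at 37 °C.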
# ClpP mod: qHTS Assay for Activators of ClpP. ATP-dependent Clp protease proteolytic subunit (Bacillus subtilis (strain 168)), P80244. purified B. subtilis ClpP, FRET peptide cleavage, 20 min. Potency, µM (series often up to 57.5 µM). 1.9% of 340,000 active. AID 651965, 2013; active = well fitted falling curve with a large enough effect; inconclusive = small, poorly fitted or top-dose-only effect; inactive = no such curve, though single readings can be large or run the other way; note: the source files actives as falling curves though it sought activators and does not explain the sign; nearly all actives have a fitted effect of over 65% in size
# Target sequence (P80244 whole entry, looked up): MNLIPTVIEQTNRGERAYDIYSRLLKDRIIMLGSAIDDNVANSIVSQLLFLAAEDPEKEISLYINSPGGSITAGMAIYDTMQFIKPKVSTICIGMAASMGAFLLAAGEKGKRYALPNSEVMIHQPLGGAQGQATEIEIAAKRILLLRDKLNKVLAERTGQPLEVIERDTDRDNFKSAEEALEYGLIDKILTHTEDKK
#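 Purified B. subtilis ClpP, 10 microg/mL final in Tris/HCl pH8 with KCl, BSA, glycerol and Tween-20, cleaved an Abz/nitrotyrosine-quenched decapeptide. Fluorescence (ex 320, em 430) was read at 0 and 20 min at room temperature. Delta was normalized to 5.8 microM ADEP and DMSO/no-enzyme controls.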
# IL-1B inflam inh: blocks inflammasome-driven IL-1 beta release | THP-1 LPS/ATP IL-1B secretion, AlphaLISA, 16 h; stronger effect = lower value | activity change, % at 57.5 µM | 4.7% of 360,000 active; in the data active = activity change below about -50%; inconclusive = mostly about -30% to -49%
#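 THP-1 cells pretreated 1 hr with compounds (up to 57.5 uM final), then stimulated with LPS (250 ng/mL final) plus ATP (1.25 mM final); secreted IL-1B measured by AlphaLISA after 16 hr, decreased signal indicating inhibition.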
# DT40 TDP1 CPT: growth inhibition of DT40 Tdp1-/-;hTDP1 cells with camptothecin (screen for TDP1 inhibitors); 12% of 420,000 active; chicken DT40 Tdp1-/-;hTDP1 cells + 20 nM CPT, ATP luminescence, 48 h; Potency, µM (highest dose often 46.2 µM), usual class: inhibitors; AID 686979; note: nearly all actives have a fitted effect of over 55% in size
#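 Cell growth measured by CellTiter-Glo luminescence after a minimum 48 h, 37 C compound exposure with 20 nM CPT in Tdp1-knockout DT40 cells stably expressing hTDP1, seeded 400/well; qHTS titration format.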
# Numbers stand for hits; - = inactive; ? = inconclusive; . = no result shown; [ ] = another dose, or the depositor's remark. Unless noted, calls come from the whole dose curve; as a rule, active = well fitted inhibition curve with a large enough effect; inconclusive = small, poorly fitted or top-dose-only effect; inactive = flat fitted curve, though single readings scatter.
SMILES,DRD3 antagonist,D3 ag,TDP1 cell noCPT,ClpP mod,IL-1B inflam inh,DT40 TDP1 CPT
Cc1cc(C)c(NC(=O)C2CCN(c3nc4ccccc4n4cccc34)CC2)c(C)c1,.,-,?,?,.,-
COCCNC(=O)CSc1nnc(CCCN2C(=O)c3cccc4cccc(c34)C2=O)n1-c1ccccc1,-,-,?,?,-,-
CCc1cccc(C)c1NC(=O)COCc1cc(-c2ccc3c(c2)OCO3)on1,.,-,?,?,.,23µM
COc1ccccc1NS(=O)(=O)c1ccc(C(=O)NCc2ccco2)cc1,-,-,?,-,-,10µM
COC(=O)C1=C(C)N(c2ccc(OC)cc2)C(C)=C(C(=O)OC)C1c1ccccc1,-,-,20.6µM,-,-,?
COc1cc(Cl)c(C)cc1NC(=O)CCCN1C(=O)C(c2ccccc2)Oc2cccnc21 (stereo not drawn),.,-,21µM,-,.,26µM
CC(C(=O)O)c1ccc(C(=O)c2ccccc2)s1 (stereo not drawn),-,-,?,-,-,-
CCCOc1ccc(F)cc1-c1cc(C(=O)NCc2cccs2)[nH]n1,-,-,7.3µM,-,?,23µM
Cc1sc2ncnc(NCC(O)c3ccc([N+](=O)[O-])cc3)c2c1C (stereo not drawn),-,-,2.9µM,.,-55,7.3µM
CN(C)S(=O)(=O)c1cc(NC(=O)CN2CCN(c3ccccc3)CC2)ccc1Cl,-,64,?,-,-,?
C=CCNC(=S)Nc1nc2c(cc1C(=O)OCC)CCCC2,-,-,23µM,.,-,?
CCOc1ccc(C(C(=O)NC2CCCCC2)N(CCOC)C(=O)c2snc(C(N)=O)c2N)cc1 (stereo not drawn),-,-,-,.,-,-
Cc1oc2cc3oc(=O)c(CCC(=O)N(C)CC(=O)O)c(C)c3cc2c1C,-66.6,-,-,-,-,-
Cc1ccc(N2CCN(C(=O)c3[nH]c(C(F)(F)F)nc3-c3ccccc3)CC2)cc1,-,-,?,-,-,?
O=C(CCCCCNC(=O)N1CCn2c1nc1ccccc12)N[C@H](C(=O)O)c1ccccc1,-,-,-,-,-,-
COc1cc(O)ccc1-c1nc2cc(C)ccn2c1Nc1ccccc1C,.,-,25.9µM,-,.,13µM
CO[C@H]1C[C@H](O[C@H]2[C@H](C)[C@@H](O[C@@H]3O[C@H](C)C[C@H](N(C)C)[C@H]3OC(C)=O)[C@@H](C)C[C@]3(CO3)C(=O)[C@H](C)[C@@H](OC(C)=O)[C@@H](C)[C@@H](C)OC(=O)[C@@H]2C)O[C@@H](C)[C@@H]1OC(C)=O,.,-,-,.,.,-
O=C1CC(N2CCOCC2)=NN1c1ccc([N+](=O)[O-])cc1,-,-,26µM,-,-,?
COc1cccc(CNC(=O)Cn2nc(C)n3c(cc4cc(C)ccc43)c2=O)c1OC,.,-,-,-,.,-
CN(c1ccccc1)S(=O)(=O)c1cccc(NC(=O)c2cccc(C#N)c2)c1,-,-,15µM,-,?,?
CCc1ccccc1NC(=O)Nc1cc(F)ccc1F,-,-,-,-,-,?
Cc1ccccc1-c1csc(C(O)(c2ccccc2)C(F)(F)F)n1 (stereo not drawn),-,-,?,-,-,?
CCOC(=O)c1c(-c2ccc(C)cc2)csc1NC(=O)c1cc(=O)c2cc(Cl)ccc2o1,.,-,4.6µM,-,.,-
O=C(COC(=O)c1cc(S(=O)(=O)N2CCCCC2)ccc1N1CCOCC1)c1ccccc1Cl,-,-,-,-,-,-
CCc1nnc(NC(=O)c2cc(=O)c3cc(C)ccc3o2)s1,.,-,-,-,.,-
SMILES,DRD3 antagonist,D3 ag,TDP1 cell noCPT,ClpP mod,IL-1B inflam inh,DT40 TDP1 CPT
CCOC(=O)C1=C(C)NC(=O)NC1c1cccc(OC)c1OCc1ccccc1Cl (stereo not drawn),-,-,?,-,-,8.2µM
Cc1cc(C)cc(NC(=O)CSc2oc(-c3ccco3)nc2S(=O)(=O)c2ccc(Cl)cc2)c1,.,-,?,-,.,23.1µM
CCC(=O)N1c2ccccc2CC1C(=O)NCCc1ccccc1 (stereo not drawn),.,-,-,-,.,-
COc1ccc(C(C)(C)C)cc1NC(=O)COC(=O)c1cnc(C)cn1,-65,-,-,-,-,-
CCCCCCC(=O)OCC(=O)c1ccc2c(c1)NC(=O)CO2,-,-,13µM,-,-,8.2µM
Cc1ccc(C(=O)Nc2cccc(C(F)(F)F)c2)cc1NC(=O)c1nccn1C,-,-,-,-,-,-
COCCN(Cc1cc2cc3c(cc2nc1Cl)OCO3)C(=O)Nc1ccc(OC)cc1,-,-,10µM,-,-,?
CCCCNc1c(-c2ccc(SC(C)CC)cc2)nc2cnccn12 (stereo not drawn),-,-,8.2µM,?,-72,9.2µM
Cc1nc2ccc(S(=O)(=O)Nc3cc(-c4nc5cccnc5s4)ccc3C)cc2s1,-,-,20.6µM,-,-,?
CCCOc1ccc(OCCN2CCCC(C)C2)cc1 (stereo not drawn),?,-,-,-,-,-
O=C(Nc1cccc(C(F)(F)F)c1)N1CC2CCCN2c2ccccc21 (stereo not drawn),.,-,?,-,.,?
COC(=O)CC1=NN(c2ccccc2)C(=O)/C1=C\c1ccc(OC)cc1,-,-,?,-,-,21µM
CCCCOc1ccc(C(=O)NCC(=O)NNC(=O)C2COc3ccccc3O2)cc1 (stereo not drawn),-,-,-,-,-,-
Cc1ccc(CNC(=O)C(=O)Nc2nccs2)cc1,-,-,-,-,-,-
COc1ccc(C)cc1N(C)C(=O)c1c2c(nc3ccccc13)C(=O)N(C1CCCCC1)C2,.,-,?,-,.,?
COc1ccc(CC(=O)Nc2sccc2C#N)cc1S(=O)(=O)N1CCOCC1,-,-,-,-,-,-
COC(=O)[C@]12CCCCC=C1N(Cc1cccc3ccccc13)C(=O)[C@H](CC(=O)N1CCCC1)C2,-,-,21µM,-,-,?
CCc1nn2c(=O)cc(COC(=O)C3CCCCC3)nc2s1,.,-,-,-,.,-
N#Cc1c(C(F)(F)F)cc(-c2ccccc2)nc1SCCN1CCOCC1,-,-,?,-,-,21µM
COC(=O)/C(=C1/Oc2ccc(C(C)(C)C)cc2S1)C(F)(F)F,-,-,-,-,-,-
C#CCOCCOCCOCCNc1nc(N2CCN(C(=O)CCCCCCCCCCNC(=O)[C@@H](CCC(=O)O)n3cc(CCCCCN)nn3)CC2)nc(N2CCN(C(=O)CCCCCCCCCCNC(=O)[C@H](CO)n3cc(CCCSC)nn3)CC2)n1,-,-,-,-,-56,13µM
CN1CCC(N(C)C(=O)COc2ccccc2Cl)CC1,-,-,-,-,-,-
